The text below walks through data of the supplement of paper PMC6555819.

In the assay the test system is VDR:RXRa (NR concentration 270 nM, RXRa partner concentration 90 nM). Nature of the assay: PBM binding z-score (relative to random genomic background probes); higher = stronger binding; sequences stand for … in GC…GCGATTGACAGCGTAGAATGAAGG
The method, then:
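Protein-binding microarray (Agilent 4x180K custom design, double-stranded 60-nt probes: 5' GC cap, 34-nt variable region, 24-nt constant primer region; full probe sequence given). Purified or IVT nuclear receptor:RXRα heterodimers (3:1 NR:RXRα, mostly 270:90 nM) or homodimers were incubated for 1 h in PBS with 2% milk and no ligand, then detected with Alexa488 antibodies. Fluorescence from o1-orientation probes (~5 replicates averaged) was converted to z-scores against 500 random hg19 background probes. Variable regions are seed direct-repeat (DR0–DR5) sites, all their single-nucleotide variants and half-site ablations.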
With GATACAGCGTCAAGGCCAGAGTACGCGTATTGAT, the PBM binding z-score is -0.35.

For the sequence CAAACTAGGTCAAGGTCAAAGACGGTTTGTGCCA, the PBM binding z-score was 4.74.

With TAGCCTAGGTCAGATCGGGCCAGTTTACGCTATA, the PBM binding z-score came out at 0.663.

As for CCTTACGGGACAAGGTTATAGCACGGGTGGTACG, the PBM binding z-score is 0.416.

CATACAGGGTCAGCTAGGCCACAGTAGGGACGGC returned a PBM binding z-score of 4.79.

Consider GCTTGTAGATCAAGGTGAAGAAAGACTAAGCTAA, for which the PBM binding z-score is -0.394.

Consider CCGACTGGGGCCGAAAGGTTACCATACCATCCGG, for which the PBM binding z-score stood at 0.789.

In the case of CGTCATAGTTCAAGGTAACGTAACAGAAAGCAGC, the PBM binding z-score worked out at 1.3.

Regarding CCTACTGGGCCCTTCAGAGGTCATTGATCATATG, the PBM binding z-score amounted to 3.41.

Turning to CCAAGTTGGTCAGGAGGTCACACACCGGATATGA, the PBM binding z-score was 4.08.

The sequence GCTTATAGGTAATACAAGGTGAAAGTCCGATTGT returned a PBM binding z-score of 0.401.

With CGAACCAGGTCATCCAGGACAGTGAATACATTGA, the PBM binding z-score turned out to be 5.42.

In turn, CCTTACGGGTCACGAGGTTATAGCCCGACGAGCG showed a PBM binding z-score of 5.11.

As for CCTACTGGGCCAAAAAGCTCATTGATGCCGATAA, the PBM binding z-score is -0.648.

On to AGCCAAAGTTCAGGACGAGGTAACGTAAAGCACG, for which the PBM binding z-score stood at 2.71.

In turn, CCGACTGGGGCATAAGGTTAGCATAAGCCAGCCC returned a PBM binding z-score of -0.409.

Turning to CCTTACGGGTCCAGGTTATAGCACGGGTGGTACG, the PBM binding z-score was -0.152.

CGAACTAGGTCATCCAGGACACTGAATACATTGA: the PBM binding z-score amounted to 5.27.

GATACAGGGTAAGCTAGAGGCCAGAGTATGGAAA: the PBM binding z-score is -0.409.

On to ACTATTAGTTGACTTAGGGCAACCGTTACGACGC, for which the PBM binding z-score was found to be 0.577.

The sequence CGAACTAGGTTAGAACAGGACAGTGAAGGATGAT gave a PBM binding z-score of -0.215.

As for ATACCAAGGTGACCGTGAGGTCGTTGATACTAAC, the PBM binding z-score is 4.04.

For AGAATGAGGTTATTAAGATCAGGGACTTGCGGTC, the PBM binding z-score was 2.47.

On to ATATATAGGTTATCGGGTCATTCAGTTTGCGCAT, for which the PBM binding z-score worked out at 5.37.

In the case of TAGCCTATGTCATGCGGGCCAGTATAGTGTCGGC, the PBM binding z-score is -0.45.

Sequence ACCTCTAGGTAACCAAGTTCAGTGAATGCCGAAC gave a PBM binding z-score of 3.96.

AGTCAAAGTTCGTCTAGGTAACGTAAGATATGCT: the PBM binding z-score amounted to 2.59.

ATATGTAGGTTACGGGTCATTCAGGTTGGTTCGC showed a PBM binding z-score of 4.76.

In turn, TCTAGCAGGCCAGAGGGTCCCTCAAGAGGTACGG displayed a PBM binding z-score of -0.431.

For GGAACGAGGGGAAGTTGATAGCAGAGTTTGATGG, the PBM binding z-score was -0.234.

With TGAATGGGGTTAAAGATCAGGGAACGTGGCGTCG, the PBM binding z-score came to 3.29.

Take TCTGCTAGGTCAGTTGGTCACCTAACGAGCTGCC: the PBM binding z-score was 0.235.

The sequence CAAACTAGGTCAATGTCAAAGTCGGTTTGTGCCA registered a PBM binding z-score of 1.58.

As to CAAACTAGGTCAAATGTCAAAGTCGAGCCAACCA, the PBM binding z-score amounted to 3.1.

CCGACTGGGACAGAAAGGTTACCATACCATCCGG had a PBM binding z-score of 0.351.

Turning to CAAACTAGGTCACAGAGGTCAATGTCCGTGCGTA, the PBM binding z-score amounted to 7.62.

Sequence GCTTGTAGAGCAAGGTTAAGAAAGACTAAGCTAA returned a PBM binding z-score of -0.112.

As for AGAACGAGGGCACGCTGAGTTGCTAGCAGAGTAG, the PBM binding z-score turned out to be 1.18.

On to ATATGTAGGTTAAGGGTCTTTCAGGTTGGTTCGC, for which the PBM binding z-score came to 1.79.

Consider CCGTCTGGGGCAGAAAGGTTACCATACCATCCGG, for which the PBM binding z-score amounted to 0.809.
